VDR inhibitor: blocks the human vitamin D receptor | P11473 | VDR-SRC2-3 peptide fluorescence polarization, 2 h | Potency, µM, without a hit: max response, negative = inhibition, actives largely listed as inhibitors | 400,000 compounds, 0.93% hits; further: potency means the concentration at half of the fitted maximal effect
Target sequence (P11473 whole entry, looked up): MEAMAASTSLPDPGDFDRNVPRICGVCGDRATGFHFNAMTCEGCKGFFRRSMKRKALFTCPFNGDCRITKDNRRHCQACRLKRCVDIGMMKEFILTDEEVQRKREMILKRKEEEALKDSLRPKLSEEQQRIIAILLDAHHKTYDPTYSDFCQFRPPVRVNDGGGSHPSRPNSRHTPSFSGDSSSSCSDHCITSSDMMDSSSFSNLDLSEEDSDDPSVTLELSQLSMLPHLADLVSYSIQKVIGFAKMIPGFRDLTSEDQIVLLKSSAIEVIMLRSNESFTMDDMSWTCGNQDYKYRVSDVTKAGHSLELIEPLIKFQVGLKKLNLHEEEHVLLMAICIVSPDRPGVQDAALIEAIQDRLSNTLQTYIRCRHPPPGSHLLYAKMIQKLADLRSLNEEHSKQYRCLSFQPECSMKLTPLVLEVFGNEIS
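VDR–SRC2-3 interaction, FP format. Cmpds 23 nl via pintool, brief spin, 2 h ambient incubation.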
G9a block: blocks human histone lysine methyltransferase G9a | Q96KQ7 | G9a H3K9 monomethylation, AlphaScreen, 2 h | Potency, µM (titrated, usually from 102 µM), for inactives: at the highest dose activity, negative = inhibition, hits mostly inhibitors | 350,000 compounds, 8.8% hits | AID 504332; further: potency means the concentration at half of the fitted maximal effect; nearly all actives have a fitted effect of over 75% in size
Target sequence (Q96KQ7 913-1193 limits assumed): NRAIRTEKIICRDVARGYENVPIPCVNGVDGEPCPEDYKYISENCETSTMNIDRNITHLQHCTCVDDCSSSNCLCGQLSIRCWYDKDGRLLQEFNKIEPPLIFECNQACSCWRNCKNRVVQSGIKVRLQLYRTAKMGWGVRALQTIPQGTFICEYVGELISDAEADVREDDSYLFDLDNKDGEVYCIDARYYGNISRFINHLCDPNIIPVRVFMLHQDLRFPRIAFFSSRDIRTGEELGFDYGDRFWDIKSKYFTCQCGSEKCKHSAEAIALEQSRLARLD
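Enzyme 20 nM + cpd, 15 min RT; add b-H3K9 pep 500 nM / SAM 20 uM; 2 h RT; anti-H3K9me1 Ab 0.5 ug/mL + SA donor / anti-rabbit acceptor beads 20 ug/mL each, 10 min; AlphaScreen read.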
CCT chaperon mod: cytosolic chaperonin activity modulation. activity change, % (test concentration not listed), hits read low. AID 651819. purified chaperonin ATPase assay, HTRF ADP detection, 30 min. 360,000 compounds, 0.3% hits; in the data active means activity change below about -30%
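TRiC at 40 or 20 nM final (batch-dependent) in 30 mM Tris pH 7.4, 100 mM KCl, 5 mM MgCl2, 1 mM DTT, with compound at single 76 uM and 10 uM ATP, 30 min at 37 deg C. ADP detected by HTRF Transcreener, 665/615 ratio.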
MmCpn inh: M. maripaludis TRiC chaperonin inhibition; purified Mm-Cpn ATPase, ADP Transcreener TR-FRET; 330,000 compounds, 0.031% hits; Potency, µM (highest dose often 76.9 µM), for inactives: top-dose activity, negative = inhibition, usual class: inhibitors; further: potency means the concentration at half of the fitted maximal effect; nearly all actives have a fitted effect of over 80% in size
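Eu-cryptate anti-ADP/ADP-d2 competition gives a ratio inversely related to ADP. Enzyme at 25 nM was pre-exposed to compound for 10 min, then given 10 uM ATP for 30 min, 37°C throughout.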
PLK1 PBD block: blocks phosphopeptide binding to human PLK1 polo-box domain. Potency, µM, without a hit: max response, negative = inhibition, most hits filed as inhibitors. Plk1 PBD binding of FITC phosphopeptide, fluorescence polarization. AID 720504. 360,000 compounds, 2.8% hits. P53350; further: potency means the concentration at half of the fitted maximal effect; series mostly up to about 57 µM; nearly all actives have a fitted effect of over 65% in size
Sfp PPTase inh: Sfp phosphopantetheinyl transferase inhibition. 310,000 compounds, 3.5% hits. Biochemical Sfp PPTase activity, qHTS. AID 1490. Potency, µM, for inactives: largest response in the series, negative = inhibition, hits mostly inhibitors;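 further: the enzyme is Sfp with the accession as filed and its product quenches rhodamine fluorescence; potency means the concentration at half of the fitted maximal effect; 0% = enzyme reaction without inhibitor and -100% = no enzyme wells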
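With Hepes-Na pH 7.6 buffer containing 10 mM MgCl2, Sfp (15 nM) modified BHQ-2-YbbR (12.5 uM) using rhodamine-CoA (5 uM). Two reads 30 minutes apart at 525/598 nm yielded each well's rate.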
Starred values were filed as active, the others as inactive; ? = inconclusive; / = no result given; ! = not confirmed by another sample; [ ] = dose if it differs, or a comment. Sampled rows, rich in hits. Any-hit rate of the full collection: about 10%. Unless noted, the call rests on the fitted dose curve; in most records, active means well fitted curve in the direction sought with a large enough effect; inconclusive means small, poorly fitted or top-dose-only effect, or another doubt; inactive means no such curve, though single readings can be large; an effect the other way counts as inactive or inconclusive. Unless noted, on the % scale 0 is the no-effect control and ±100 the full control effect.

SMILES	VDR inhibitor	G9a block	CCT chaperon mod	MmCpn inh	PLK1 PBD block	Sfp PPTase inh
O=C(CN1CCOCC1)c1ccc2cc[nH]c2c1	-3.8%	31.6µM*	-0.5	0.1%	-14.8%	50.1µM*
CCCCCOc1c(OC)ccc2cc(C(=O)NCc3ccc4c(c3)OCO4)c(=O)[nH]c12	1.4%	35.9%[59 µM]	/	/	/	-6.8%
CCOC(=O)C1CCN(/C=C2/C(=O)NC(=O)N(Cc3ccco3)C2=O)CC1	-4.5%	?	-1.1	-0.8%	?	?
COc1ccc(C)cc1NC(=O)CN1CCN(CC(=O)Nc2ccccc2F)CC1	6.0%	39.8µM*!	-1.5	1.4%	0.0%	16.7%
COc1ccc(C2=NCC(=O)N(CC(=O)NCc3ccco3)c3sc4c(c32)CCCC4)cc1OC	11.1%	15.8µM*	0.4	0.2%	-7.4%	50.1µM*
Cc1c(O)c(=O)ccn1C	-9.7%	1.58µM*!	0.0	-3.4%[15.4 µM]	-2.6%	56.2µM*
O=C(O)CCCC[C@@H]1SC[C@@H]2NC(=O)N[C@@H]21	?	/	-1.8	/	0.5%	/
CN1C(=O)C(=Cc2coc3ccccc3c2=O)C(=O)N(C)C1=O	?	31.6µM*	-1.3	-1.4%	18.9µM*	-19.8%
CC(=O)c1ccc2c(c1)C1C(Cl)C(Sc3ccccc3[N+](=O)[O-])CC1C(c1ccccc1)N2 (configuration not stated)	?	10µM*	-1.6	0.3%	15µM*	-25.3%
Cc1c(OC(=O)N(C)C)ccc2c1O/C(=C\c1ccco1)C2=O	19.4%	31.6µM*	0.1	-1.9%	-8.4%	79.4µM*
O=C1NC(=O)C2(Cc3ccccc3N3CCOCC32)C(=O)N1c1ccccc1 (configuration not stated)	14.5%	-3.9%	-2.4	0.6%	-9.2%	18.5%
O=C(CSc1ccccn1)Nc1cccc2ccccc12	-12.7%	?	-10.8	3.3%	21.2µM*	12.7%
CN1C(=O)C(=Cc2cn(CC#N)c3ccccc23)C(=O)N(C)C1=O	-16.5%	-16.8%	0.9	-2.8%	1.19µM*	-8.0%
CCOc1ccc(N2C(=O)/C(=C/c3ccc(C)o3)C(=O)NC2=S)cc1	?	/	-1.2	-2.2%	4.74µM*	22.4µM*
Cc1ccc(CNC(=O)CCCn2c(=O)c3sccc3n(CC(=O)Nc3c(C)cccc3C)c2=O)cc1	-9.9%	-6.1%[59 µM]	/	/	/	/
O=C(Cc1ccc(Cl)c(Cl)c1)N1CCCCC1CN1CCCC1 (configuration not stated)	0.6%	26.7µM*	/	/	/	-26.7%
OCc1cnc[nH]1	7.2%	11.9µM*!	-2.3	1.7%	-15.5%	16.8%
CNC(C(=O)c1ccccc1)C(OC)c1ccc(C)cc1 (configuration not stated)	-11.5%	44.7µM*	0.2	2.0%	-6.3%	-21.3%
c1cnc(N2CC[C@@]3(CCCNC3)C2)nc1	?	-21.1%[12.7 µM]	/	/	/	?
NC(CP(=O)(O)O)C(=O)O (configuration not stated)	10.0%	26.7µM*!	/	/	/	?
CCCCCn1c(Sc2ccccc2)nc2c1c(=O)[nH]c(=O)n2C	?	-8.0%[59 µM]	-2.6	2.1%	29.9µM*	-4.6%
COC(=O)/C=C/C(=O)N[C@@H]1CC[C@@]2(O)[C@H]3Cc4ccc(O)c5c4[C@@]2(CCN3CC2CC2)[C@H]1O5	0.5%	31.3%[59 µM]	/	/	/	-2.6%
COc1ccc(C(=O)CN2CCOCC2)cc1F	-12.3%	28.2µM*	0.7	0.5%	-9.5%	9.0%
CN1C(=O)C(=Cc2cn(CC(=O)N3CCCCC3)c3ccccc23)C(=O)N(C)C1=O	-10.9%	?	-0.1	-0.2%	13.4µM*	2.4%
O=[N+]([O-])c1cc(-n2cnnn2)c(O)c([N+](=O)[O-])c1	-17.0%	50.1µM*	-2.6	1.7%	-21.4%	11.1%
SMILES	VDR inhibitor	G9a block	CCT chaperon mod	MmCpn inh	PLK1 PBD block	Sfp PPTase inh
COC(=O)CN1CN(c2ccccc2)C2(CCN(Cc3ccc4ccccc4c3)CC2)C1=O	?	/	/	/	/	70.8µM*
C[C@H](N)Cc1cnc[nH]1	-6.2%	-38.7%[59 µM]	/	/	/	6.1%
NC(=O)C[N+]1(CC#CC(O)(c2ccccc2)c2ccccc2)CCCC1	-10.5%	35.5µM*	-0.8	0.7%	-20.1%	-12.5%
COc1cc(C(=O)OC2C[C@H]3CC[C@@H](C2)N3)ccc1O (some centres not stated)	-27.8%	39.8µM*	-3.1	0.8%	-13.3%	6.9%
COc1ccc(N2CCN(C(=O)C3CCCN(S(=O)(=O)c4ccc5c(c4)CCCN5C(C)=O)C3)CC2)cc1 (configuration not stated)	-14.5%	?	/	/	/	/
O=C1NC(=O)N(Cc2ccccc2)C(=O)/C1=C/N1CCCc2ccccc21	?	7.94µM*	-3.7	-2.5%	26.7µM*	-25.8%
O=[N+]([O-])c1cc(O)c(O)c([N+](=O)[O-])c1	9.7%	7.94µM*!	0.6	-4.1%	-1.9%	?
O=[N+]([O-])c1cc([As](=O)(O)O)ccc1O	-21.9%	-3.2%[12.7 µM]	0.0	1.7%	-3.8%	-2.3%
COc1ccccc1NC(=O)c1cc[n+](C)cc1	7.0%	35.5µM*	-7.5	0.9%	-2.2%	22.9%
O=C(Oc1ccccc1)N1CCC2(CCN(Cc3ccccc3)CC2)CC1	-0.6%	8.4%[12.7 µM]	/	/	/	11.1%
Oc1ccc(Cl)cc1Sc1cc(Cl)ccc1O	3.1%	/	-0.2	/	?	19.2%
Cn1ccnc1	-0.7%	11.3%[12.7 µM]	/	/	/	/
CN1CCN(c2ccc(/C=C3\C(=O)NC(=S)N(c4cccc(Br)c4)C3=O)o2)CC1	?	?	-1.8	-3.1%	104.5%	9.5%
CN(C)CCO	2.7%	23.2%[59 µM]	/	/	/	4.0%
CC1=C2C[C@H]3[C@@H](CC=C4C[C@@H](O)CC[C@@]43C)[C@@H]2CC[C@]12O[C@@H]1C[C@H](C)CN[C@H]1C2C (some centres not stated)	1.1%	6.7%[59 µM]	/	/	/	16.5%
Cc1cc(/C=C2\C(=O)NC(=O)N(Cc3ccccc3)C2=O)c(C)n1-c1ccc(Cl)c(C(=O)O)c1	-1.0%	12.6µM*	1.2	-2.7%	5.97µM*	-2.1%
COc1cccc(CSc2nc(-c3ccccc3OC)nc3c2Cc2c(CO)cnc(C)c2O3)c1	5.0%	?	/	/	/	/
O=C(O)Cn1cc(C=C2C(=O)NC(=O)NC2=O)c2ccccc21	-7.4%	18.7%[2.33 µM]	0.3	-1.4%	?	3.5%
COC(=O)C1C(c2ccccc2)C2C(=O)c3c(OC)cc(OC)cc3O[C@@]12c1ccc(OC)cc1 (some centres not stated)	/	/	/	/	/	11.4%
CCn1cc(C(=O)NCCc2ccc(OC)c(OC)c2)c(=O)c2cc(S(=O)(=O)N(C)C3CCCCC3)ccc21	-12.4%	?	/	/	/	/
Cc1ccccc1Cn1cccc(C(=O)Nc2cc(Cl)ccc2C#N)c1=O	-10.4%	8.1%[59 µM]	/	/	/	/
CCCCCn1c(=O)c(C(=O)Nc2cnccn2)c(O)c2ccccc21	11.6%	/	-3.5	1.2%	21.2µM*	15.7%
NC(=O)CF	0.7%	/	/	/	/	10.5%
COCCN1C(=O)/C(=C/c2c(OC)cc(OC)cc2OC)C(=O)N(c2ccccc2)C1=O	-11.0%	22.5%[59 µM]	-0.8	-0.9%	?	20.5%
